# In the supplement of paper PMC6555819:
# Legend:
# Assay in all cases: PBM binding z-score (relative to random genomic background probes); higher = stronger binding; sequences stand for … in GC…GCGATTGACAGCGTAGAATGAAGG
# [1] = tested on: FXR:RXRa (NR concentration 270 nM, RXRa partner concentration 90 nM)
# In short: (§1)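 For binding z-scores, the reference was random background probes on custom Agilent 4×180K protein-binding microarrays. These arrays were incubated 1 h with ligand-free nuclear receptor dimers in PBS pH 7.4, 2% milk, 0.02% Triton X-100, 1 mM DTT, 0.2 mg/mL BSA and 0.4 mg/ml salmon testes DNA. Fluorescence was scanned after antibody detection of each partner (one per run) and regression-normalized.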
# [2] = tested on: LXRa:RXRa (NR concentration 270 nM, RXRa partner concentration 90 nM)
# In short: as §1
# [3] = tested on: LXRa homodimer (NR concentration 270 nM)
# In short: as §1
# [4] = tested on: LXRb:RXRa (NR concentration 270 nM, RXRa partner concentration 90 nM)
# In short: as §1
# [5] = tested on: LXRb homodimer (NR concentration 270 nM)
# In short: as §1
# [6] = tested on: PPARa:RXRa (NR concentration 270 nM, RXRa partner concentration 90 nM)
# In short: as §1
# [7] = tested on: PPARg:RXRa (NR concentration 180 nM, RXRa partner concentration 90 nM)
# In short: as §1
# [8] = tested on: PPARg:RXRa 270nM:90nM, anti-RXR (NR concentration 270 nM, RXRa partner concentration 90 nM)
# In short: as §1
# [9] = tested on: PPARg:RXRa 30nM:10nM, anti-RXR (NR concentration 30 nM, RXRa partner concentration 10 nM)
# In short: as §1
# [10] = tested on: PPARg:RXRa 90nM:30nM, anti-RXR (NR concentration 90 nM, RXRa partner concentration 30 nM)
# In short: as §1
Sequence,PBM binding z-score [1],PBM binding z-score [2],PBM binding z-score [3],PBM binding z-score [4],PBM binding z-score [5],PBM binding z-score [6],PBM binding z-score [7],PBM binding z-score [8],PBM binding z-score [9],PBM binding z-score [10]
CCGACTGGGGCATGGTTACCATAACGCACAGCCA,-0.978,-0.621,-0.461,-0.438,-1.07,0.0592,1.31,1.11,-0.195,0.273
CGAACTAAGTCAGAACAGGACAGTGAAGGATGAT,-0.105,-0.427,0.0634,-0.842,-0.576,-0.444,0.514,-0.265,0.171,-0.00279
ATCTCTAGGTAAAGATAGTTCAATGAATGCAAAT,0.446,4.83,1.09,1.44,0.777,1.15,1.03,0.735,0.381,0.638
CAAACTAGGTCATCGGAAGGTCAAAGTCCGCATG,6.11,5.83,5.44,4.82,1.45,6.01,8.72,7.35,5.14,7.04
GCGACTGGGGCATCCGCAGGTTACCATAACTTAA,-0.134,-0.356,-0.324,0.722,-0.515,1.06,0.756,0.848,-0.543,0.0228
ATCGAAAGGTCGACGAGGCGAGTATACACCGTTT,3.59,3.38,0.0627,2.5,0.404,4.27,2.48,2.74,0.711,1.71
GCTAGTTGGTCAGTAACAGGTCACACACCGGTCG,0.984,1.45,1.48,1.39,-0.167,2.06,0.82,1.12,-0.211,0.627
CCTAGCCGGCCAGGGTCACTCAAGCATTTCGCTT,2.27,1.64,-0.316,2.03,-0.922,2.97,0.0332,0.958,-0.474,0.121
TCATATAGGTAAATGCTAGGTGTAAGTCCGATCT,0.454,0.941,0.2,0.659,-0.0969,1.05,0.749,2.17,3.9,2.97
CAAACTAGGTCAAGTTCAAAGTCGGTTTGTGCCA,5.99,4.84,4.22,3.64,1.37,5.81,8.91,7.48,5.88,7.46
ATATGTCGGTTATCGGGTCATTCAGTTTGCGCAT,2.49,2.52,1.64,2.54,0.586,3.3,2.53,2.94,0.785,2.19
CTCGAAAGGACGTGCTCAGGTGAGTATACCAAAC,0.0322,-0.223,-0.388,-0.196,-0.277,-0.124,0.136,-0.268,-0.294,-0.148
CCGACTTGGGCATAAGGTTACCATAAGCCAGCCC,0.141,1.54,-0.195,0.516,-1.29,0.631,0.738,0.712,-0.372,0.427
ACTTCCGGGTCAACGAGGTTATAGCACGCGTATA,6.37,4.46,0.851,4.24,1.38,5.23,6.06,5.53,2.51,4.51
CGTCACAGTTCAACTAAGGTAACGTAAAGCACGC,3.5,3.37,1.17,2.07,0.36,3.14,1.61,1.49,0.576,0.859
GATACAGGGTCAGCTAGAGGCCAGCGTATGGAAA,4.35,2.75,-0.301,2.11,-1.03,4.37,3.18,3.49,0.694,1.92
CCTACTGGGCCAAGGTCAGTGATCAGTCAAAGCA,0.749,0.797,0.0206,0.924,-0.982,2.46,2.73,3.3,0.671,2.45
TCGAGTAGGTTAGTCGGGGCATTGAGCCAACATA,-0.211,-0.326,-0.78,0.048,-1.23,0.416,-0.175,0.835,1,0.777
TCTCGGAGGACACGAAAGTTCAGAGCTCGACATC,1.03,2.18,2.89,0.952,-0.575,1.14,0.211,1.25,2.34,1.81
GCTTGTAGATCAAGGTTAAGAAAGACTAAGCTAA,0.0354,0.884,-0.55,0.55,-0.627,1.56,1.01,2.05,0.29,1.56
AATACAGGGTCACTCGGCCAGAGTAGGTACGAAT,6.58,5.13,1.19,4.06,1.03,5.6,6.87,5.81,2.53,4.66
ACTATTAGTTGAGAGGAGGGCAACCGATAGGTTG,0.181,-0.0431,0.0481,-0.187,0.248,0.335,0.512,0.15,0.176,0.106
CCGACTGGGGCAAAAGTTACCATACTCAGTACGA,-0.402,-0.339,-0.126,-0.0156,-0.764,2.49,5.28,6.09,4.45,6.52
CCTACTGGGGCAAAAAGGTCATTGATGCCGATAA,3.82,4.34,2.86,3.92,0.284,4.96,4.68,5.28,2.57,4.43
